Assay outcomes as filed in PubChem BioAssay.
An excerpt weighted towards active compounds, which were near 4% of everything screened.
PAX8 reporter – PAX8 transcriptional activity inhibition; RMG-I TPO-luciferase reporter, SteadyGlo, 24 h; inhibition, % at 12.6 µM; 1.2% of 360,000 active;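 active = mean replicate inhibition at least 60% with every replicate also reaching 60%; inconclusive = only one of the two criteria is met; inactive = mean below 60% and not all replicates reaching 60%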;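 also: luciferase light reporting Pax8 driven TPO promoter activity; plate controls were median of neutral control wells for no effect and mitoxantrone controls for full effect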
TRPM1 prom inh – inhibitors of MITF-driven TRPM1 promoter in melanoma cells. SK-MEL-5 TRPM1 promoter luciferase, 24 h. inhibition, % at 12.5 µM. 0.83% of 330,000 active;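 active = mean inhibition across replicates of 60% or more, whatever share of single replicates reaches that level; inconclusive = some that reach 60%, reason not given; inactive = mean inhibition across replicates below 60%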
Wnt act – Wnt/beta-catenin pathway activation. Wnt/beta-catenin reporter cell assay, activator, plate reader. activation, % at 9.35 µM. 1.2% of 300,000 active. AID 743398; in the data active = activation above about 30%, passing the limit was not always enough; inconclusive = no clear call, values can overlap the other calls;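 also: 0% = neutral control wells and 100% = positive control wells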
esBAF inh – blocks esBAF chromatin remodeling in mouse ES cells. reporter increase, % at 12.5 µM. Bmi1-luciferase knock-in reporter, 24 h; 100% = twice the neutral-well signal. 2% of 350,000 active. AID 602393; in the data active = activation above about 40%; inconclusive = no clear call, values can overlap the other calls;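 also: 0% = median of the plate's neutral control wells and 100% = double that signal; a rise in the Bmi1 reporter signal indicates esBAF inhibition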
EWS-Fli block – blocks EWS/Fli oncoprotein-driven transcription. A673 NR0B1-luciferase reporter, viability-normalised. inhibition, % at 12.6 µM. 0.67% of 350,000 active. AID 651661;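 active = mean inhibition of at least 50% after viability correction, with every replicate also passing that limit; inconclusive = mean reaches 50% but only one of two replicates passes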;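 also: firefly luciferase signal divided by Alamar Blue viability fluorescence both relative to DMSO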
MITF act – increases MITF-driven TRPM1 promoter luciferase signal | SK-MEL-5 TRPM1-promoter luciferase, 24 h; % of positive control, neutral wells = 0 | activation, % at 12.5 µM | 0.75% of 300,000 active;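 active = mean activation of at least 80% with every replicate also reaching 80%; inconclusive = mean reaches 80% but some replicate falls short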;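 also: 0% = neutral control wells and 100% = parthenolide positive control wells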
Starred values were filed as active, the others as inactive; ? = inconclusive; . = not tested or not shown.

SMILES	PAX8 reporter	TRPM1 prom inh	Wnt act	esBAF inh	EWS-Fli block	MITF act
CC(C)C(=O)NC(c1cccc([N+](=O)[O-])c1)c1c(O)ccc2ccccc12 (stereo not drawn)	-21	-33	12	39	-24	38
N#C/C(=C\c1ccc(O)c(Br)c1)C(=O)NCc1ccccc1	-14	2	0	0	-1	4
CON(C)C(=O)CC1(CN(Cc2ccccc2)C(=O)OC(C)(C)C)CCCCC1	-5	21	-3	-32	27	-24
C[C@H](CO)N1C[C@H](C)[C@H](CN(C)CC2CCCCC2)Oc2ccc(NS(=O)(=O)c3ccc(Cl)cc3)cc2CC1=O	106*	.	.	0	-14	.
CCOC(=O)N1CCN(C(=O)c2ccc(Cn3c(=S)[nH]c4cc5c(cc4c3=O)OCO5)cc2)CC1	4	63*	7	18	.	-61
Fc1cnc(N2CCc3ccccc32)nc1N1CCc2ccccc21	17	-33	11	47*	.	35
O=C(NC(=S)Nc1cc(C(F)(F)F)ccc1Cl)c1ccccc1	.	10	.	25	.	-10
COc1ccc(NC(=O)Nc2ccc3c(c2)C(=O)N([C@@H](C)CO)C[C@H](C)[C@H](CN(C)C(=O)NC2CCCCC2)OCCCC[C@H](C)O3)cc1	30	.	.	-2	10	.
COc1ccc([Si](C)(C)[C@@H]2[C@@H](CCO)O[C@]3(C(=O)N(Cc4ccc(NC(=O)[C@H](C)O)cc4)c4ccccc43)[C@H]2C)cc1	101*	.	.	.	23	.
Cc1noc(C)c1NC(=O)Nc1ccc2c(c1)CC(=O)N([C@H](C)CO)C[C@H](C)[C@@H](CN(C)C(=O)Nc1ccc(F)cc1)O2	-6	.	.	-5	-11	.
C[C@@H]1CN([C@@H](C)CO)C(=O)Cc2cc(NC(=O)CCC(F)(F)F)ccc2O[C@H]1CN(C)C(=O)Nc1ccccc1	-2	.	.	1	-3	.
C[C@H](CO)N1C[C@H](C)[C@@H](CN(C)C(=O)Nc2cccc3ccccc23)Oc2c(NS(=O)(=O)c3cccs3)cccc2C1=O	.	.	.	2	5	.
O=C(Nc1nnc(S(=O)(=O)Cc2ccc(F)cc2)s1)c1ccccc1F	-1	9	-2	3	.	-11
CC(C)c1cc(C(=O)Nc2cccc(Cl)c2)no1	.	-88	.	31	.	90*
CC(C)NC(=O)N(C)C[C@@H]1Oc2c(NC(=O)CCCCCC(=O)Nc3ccccc3N)cccc2C(=O)N([C@@H](C)CO)C[C@H]1C	-26	.	.	.	34	.
CN(C)c1ccc(/C=N/NC(=O)CSc2ccccn2)cc1	-42	-36	48*	.	-11	.
C=CCNC1=C(Cl)C(=O)c2ccccc2C1=O	14	63*	5	.	9	-61
COc1ccc(NC(=O)N(C)C[C@@H]2OCCCC[C@@H](C)Oc3ccc(NC(=O)c4ccccc4)cc3C(=O)N([C@H](C)CO)C[C@@H]2C)cc1	-18	.	.	2	-11	.
Cc1cccc(CCNc2nc3ccc(C)cc3n3cnnc23)c1	-147	-62	11	46*	-80	67
COC(=O)C[C@@H]1C[C@H]2c3cc(NC(=O)NC4CCCCC4)ccc3O[C@H]2[C@H](CO)O1	-3	.	.	-11	-14	.
O=C(CSc1nc2ccccc2[nH]1)c1ccc2c(c1)OCO2	-140	-71	54*	9	.	.
C(=C\c1ccccc1)/C=N/Nc1nc2ccccc2s1	.	-100	?	66*	.	101*
COc1ccccc1CC(=O)Nc1ccc2c(c1)OC1(CCCC1)O2	-88	-48	-4	52*	-77	53
CCC1CCCCN1C(=O)CSc1nnc(-c2ccc(Cl)cc2)o1 (stereo not drawn)	-14	.	1	23	-25	.
O=C(CCn1c(=O)oc2ccccc21)Nc1ccccc1	-1	11	0	12	.	.
SMILES	PAX8 reporter	TRPM1 prom inh	Wnt act	esBAF inh	EWS-Fli block	MITF act
COc1ccc(-c2c(C)oc3cc(O)cc(O)c3c2=O)cc1OC	-12	5	0	0	0	-2
Cc1cccc(C)c1NC(=O)c1nc(S(=O)(=O)Cc2ccccc2)ncc1Cl	28	91*	-13	-55	73*	-87
Cc1ccc(-c2csc(N3C(=N)SCC3=O)n2)cc1	-79	.	50*	.	-177	.
COC(=O)[C@@H]1[C@@H](CO)[C@@H]2Cn3c(ccc(-c4cccc(F)c4)c3=O)[C@@H]2N1CC1CCCC1	64*	.	.	3	6	.
C=CCNc1nc(N)c(C(=O)c2ccc3c(c2)OCO3)s1	.	-35	.	52*	.	46
CNc1c2cccc(C)c2nc2c(C(=O)NCCN(C)C)cccc12	36	100*	4	.	58*	-100
CN(C)c1ccc(-c2nc3cc(N)ccc3o2)cc1	33	7	0	-66	65*	.
C[C@@H]1CCCCO[C@@H](CN(C)S(C)(=O)=O)[C@H](C)CN([C@H](C)CO)C(=O)c2cc(NC(=O)Nc3ccc4c(c3)OCO4)ccc2O1	.	.	.	-1	-6	.
O=C(NCCCCCCNC(=O)OCc1ccccc1)OCc1ccccc1	-97	-11	0	-8	-7	9
Clc1ccc(OCCCN2CCCCC2)c(Br)c1	-79	-64	0	23*	-25	57
C[C@H]1CN([C@@H](C)CO)C(=O)c2cc(-c3ccc(F)cc3)cnc2O[C@H]1CN(C)C(=O)c1ccccn1	2	.	.	3	4	.
CCc1ccn2cc(-c3cc(-c4ccccc4)no3)nc2c1	83*	78*	-9	-82	75*	.
Cc1ccc(S(=O)(=O)N(C)C[C@@H]2Oc3cc(C4=CCCC4)ccc3S(=O)(=O)N([C@H](C)CO)C[C@@H]2C)cc1	67*	.	.	5	6	.
COc1cccc(CN2[C@H](CO)[C@@H]3c4ccccc4N(C(=O)C4CC4)C[C@@H]32)c1	9	.	.	-3	-3	.
OC(c1ccc(Cl)c(Cl)c1)c1ncc(-c2ccccc2F)[nH]1 (stereo not drawn)	-1	.	2	10	-1	.
Cc1ccc(C(=O)CSc2nnc(-c3ccco3)n2Cc2ccccc2)cc1	-84	-66	0	28	.	70
CCC(=O)N(C)C[C@@H]1Oc2ncc(C#CC(C)(C)O)cc2C(=O)N([C@H](C)CO)C[C@H]1C	.	.	.	-3	-8	.
O=C(O)c1cc(N/N=C/c2ccncc2)ccc1Cl	4	17	2	0	-2	-15
COc1cccc(CN2C[C@@H]3N[C@H](C2)C3c2ccc(-c3ccccc3C)cc2)c1 (stereo partly drawn)	16	.	.	.	-9	.
Cn1cc(Cl)c(C(=O)Nc2cccc(Cl)c2Cl)n1	.	-49	.	71*	.	54
CCOc1ccc2[nH]c3c(NCCC(C)C)ncnc3c2c1	-9	-5	1	11	1	8
COc1ccc2c3c(n(C)c2c1)[C@@H](CO)N(C(=O)NC1CCCC1)CC31CCN(C)CC1	0	.	.	.	-5	.
O=C1c2ccccc2C(=O)N1OCCOCCOCCBr	.	4	.	-15	.	-1
O=[N+]([O-])c1ccc2oc(-c3ccccc3)nc2c1	-34	-57	-2	.	-67	50
O=C(CCCOc1ccc(Cl)cc1Cl)Nc1ccncc1	.	1	.	14	.	0
COc1ccccc1C(=O)Nc1ccc(NC(=O)c2ccco2)cn1	-68	-93	18	64*	-131	92*
